Results: PubChem BioAssay
The source made the active and inactive calls.

Tested on: XIP peptide (Xip251-270) binding
Experiment: XIP fragment 251-270 binding compounds – biochemical, small-molecule microarray, fluorescence 635/667 nm, 0.1 µg/mL protein, primary screen (AID 1182)
Conditions: fluorescent protein binding, 635 nm, higher = more signal, called active from +8 up or from −8 down

Composite z-score, inactive:
CN(C)C(=O)[C@@]1(CCC(=O)OC(C)(C)C)N=C(c2ccc(OCCCO)cc2)O[C@H]1c1ccccc1 0.373
O=C1OCCC/C=C\[C@H]2OC34C=CCN(Cn5nnc6ccccc65)C(=O)[C@H]3N(CCCCCO)C(=O)[C@@H]4C12 (stereo not given in full) 0.145
C=C[C@H](C)[C@@H](O)c1ccc(O)c2ccccc12 -0.233
COc1ccc(CCNC(=O)[C@@]2(Sc3ccc(C)cc3)CC(=O)N(Cc3ccccc3Cl)[C@@H]2c2ccc(CO)cc2I)cc1 0.259
COCCOC(=O)N1C(=O)[C@@]2(c3cc(C#CCNC(N)=O)ccc31)[C@H](C(=O)N1CCN(c3ncccn3)CC1)[C@H]1C(=O)O[C@H](c3ccccc3)[C@H](c3ccccc3)N1[C@@H]2c1ccccc1OCCO 1.56
CCCCCN1CC=CC23O[C@@H]4/C=C\CCCOC(=O)C4[C@H]2C(=O)N(CCCCCCO)[C@@H]3C1=O (stereo not given in full) 0.403
O=C1N(CCS(=O)(=O)c2ccccc2)Cc2ccccc2C[C@]12N=C(c1ccc(OCCCO)cc1)O[C@@H]2c1ccccc1 0.194
COC(=O)[C@@]1(Cc2ccccc2N=[N+]=[N-])COC(c2ccc(OCCCO)cc2)=N1 1.25
C=C(CCCC)C(=O)CC[C@H](OC(=O)c1cccnc1)c1cccc(OCCO)c1 0.179
CCOC(=O)C[C@H]1[C@H](OC(=O)c2ccc(-c3ccccc3)cc2)[C@@H](NC(=O)c2ccc3ccccc3c2)c2cc(OCCCO)ccc2N1C(=O)Cc1ccc(OC)cc1 -0.341
